In the supplement of paper PMC8975748:
Structures can show the parent of a compound that is named as a salt.

Tested on: Saccharomyces cerevisiae BY4741 SeMeCo community
Test: z-score of subpopulation abundance vs DMSO median, subpopulation auxotrophic for U; higher = larger share of this subpopulation than in DMSO controls
Conditions: 10 µM; 24 h; SM minimal medium; subpopulation (auxotrophy): U
Method: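 Fluorescent four-plasmid SeMeCo (self-establishing metabolically cooperating S. cerevisiae BY4741 community; plasmids pH-mRuby2, pL-mWasabi, pU-eCFP, pM-TagRFP657) was grown 24 h in minimal SM medium with each Selleck FDA-approved drug at 10 µM in 384-well plates. Cells were fixed and imaged by high-content confocal microscopy. For each auxotrophic subpopulation (and the prototroph), a z-score gives the deviation from the DMSO vehicle-control population median.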

Row | SMILES | z-score of subpopulation abundance
1 | CCN1CCC[C@H]1CNC(=O)c1cc(S(N)(=O)=O)ccc1OC [Levosulpiride] | 0.41
2 | CN1CC2c3ccccc3Oc3ccc(Cl)cc3C2C1 (stereo not given) [Asenapine maleate] | -0.5
3 | NC(=O)c1ncn([C@@H]2O[C@H](CO)[C@@H](O)[C@H]2O)n1 [Ribavirin] | 1.52
4 | C[C@]1(Cn2ccnn2)[C@H](C(=O)O)N2C(=O)C[C@H]2S1(=O)=O [Tazobactam] | 0.75
5 | Cc1onc(-c2c(F)cccc2Cl)c1C(=O)N[C@@H]1C(=O)N2[C@@H]1SC(C)(C)[C@@H]2C(=O)O [Flucloxacillin sodium] | 0.55
6 | CCN(CC)C(=O)C1(c2ccccc2)CC1CN (stereo not given) [Milnacipran HCl] | 0.47
7 | Cc1c(Cl)cccc1Nc1ccccc1C(=O)O [Tolfenamic Acid] | 0.15
8 | COC(=O)C1=C(C)NC(C)=C(C(=O)OC(C)(C)CN(C)CCC(c2ccccc2)c2ccccc2)C1c1cccc([N+](=O)[O-])c1 (stereo not given) [Lercanidipine] | -0.86
9 | COc1cccc2c1C(=O)c1c(O)c3c(c(O)c1C2=O)C[C@@](O)(C(C)=O)C[C@@H]3O[C@H]1C[C@H](N)[C@H](O)[C@H](C)O1 [Daunorubicin HCl] | 4.14
10 | COCCCN1CCC(NC(=O)c2cc(Cl)c(N)c3c2OCC3)CC1 [Prucalopride] | 0.73
11 | COC(=O)C1=C(C)NC(C)=C(C(=O)OC)C1c1ccccc1[N+](=O)[O-] [Nifedipine] | 0.12
12 | C[C@@H]1CC(=O)NN=C1c1ccc(NN=C(C#N)C#N)cc1 [Levosimendan] | 0.92
13 | NCC[C@H](O)C(=O)N[C@@H]1C[C@H](N)[C@@H](O[C@H]2O[C@H](CN)[C@@H](O)[C@H](O)[C@H]2O)[C@H](O)[C@H]1O[C@H]1O[C@H](CO)[C@@H](O)[C@H](N)[C@H]1O [Amikacin disulfate] | 0.78
14 | O=C(N[C@H](CO)[C@H](O)c1ccc([N+](=O)[O-])cc1)C(Cl)Cl [Chloramphenicol] | -0.21
15 | COc1cccc2c1C(=O)c1c(O)c3c(c(O)c1C2=O)CC(O)(C(=O)CO)CC3OC1CC(N)C(O)C(C)O1 (stereo not given) [Doxorubicin (Adriamycin) HCl] | 4.2
16 | CC(=O)NC[C@H]1CN(c2ccc(N3CCOCC3)c(F)c2)C(=O)O1 [Linezolid] | 1.39
17 | CCC1(c2ccccc2)C(=O)NCNC1=O [Primidone] | -0.16
18 | Cc1cccc(C)c1NC(=O)C1CCCCN1C (stereo not given) [Mepivacaine] | 0.11
19 | NC(=O)N1c2ccccc2C=Cc2ccccc21 [Carbamazepine] | 0.01
20 | Fc1ccc(C(c2ccc(F)cc2)N2CCN(C/C=C/c3ccccc3)CC2)cc1 [Flunarizine 2HCl] | -0.07

Row | SMILES | z-score of subpopulation abundance
21 | NC[C@@H]1O[C@H](O[C@H]2[C@@H](O)[C@H](O[C@@H]3[C@@H](O)[C@H](N)C[C@H](N)[C@H]3O[C@H]3O[C@H](CO)[C@@H](O)[C@H](O)[C@H]3N)O[C@@H]2CO)[C@H](N)[C@@H](O)[C@@H]1O [Paromomycin Sulfate] | -0.06
22 | CC(C)(C)C(=O)C(Oc1ccc(Cl)cc1)n1ccnc1 (stereo not given) [Climbazole] | -1.3
23 | CC1(C)S[C@@H]2[C@H](NC(=O)[C@H](N)c3ccc(O)cc3)C(=O)N2[C@H]1C(=O)O [Amoxicillin] | 0.14
24 | C#CCN[C@@H]1CCc2ccccc21 [Rasagiline] | 0.2
25 | CCOC(=O)c1ccc(O)cc1 [Ethylparaben] | 1.83
26 | Cc1cccc(C)c1NC(=O)C1CCCCN1C (stereo not given) [Mepivacaine HCl] | 1.52
27 | Cc1cccc(C)c1OCC(C)N (stereo not given) [Mexiletine HCl] | 0.62
28 | O=C1c2cccc3c2[C@H](CCC3)CN1[C@@H]1CN2CCC1CC2 [Palonosetron HCl] | 0.17
29 | CCOC(=O)c1ccc(N)cc1 [Benzocaine hydrochloride] | 1.42
30 | O=C1CN(/N=C/c2ccc(-c3ccc([N+](=O)[O-])cc3)o2)C(=O)N1 [Dantrolene sodium] | -3.65
31 | CN(C)CCn1nnnc1SCC1=C(C(=O)O)N2C(=O)[C@@H](NC(=O)Cc3csc(N)n3)[C@H]2SC1 [Cefotiam hydrochloride] | -0.08
32 | Nc1ccc(/N=N/c2ccccc2)c(N)n1 [Phenazopyridine HCl] | -2.82
33 | O=C(c1ccc(OCCN2CCCCC2)cc1)c1c(-c2ccc(O)cc2)sc2cc(O)ccc12 [Raloxifene] | -1.73
34 | CC(C)(C)C1CCC(CC2=C(O)c3ccccc3C(=O)C2=O)CC1 (stereo not given) [Buparvaquone] | -0.95
35 | CC(NCCC(c1ccccc1)c1ccccc1)c1ccccc1 (stereo not given) [Fendiline hydrochloride] | -0.43
36 | CCCCCCCCCCCC(=O)O [Lauric Acid] | 0.57
37 | CCCCc1oc2ccccc2c1C(=O)c1cc(I)c(OCCN(CC)CC)c(I)c1 [Amiodarone HCl] | -0.62
38 | CCCCN1CCCC[C@H]1C(=O)Nc1c(C)cccc1C [Levobupivacaine HCl] | -0.04
39 | CCC1=C(C)CN(C(=O)NCCc2ccc(S(=O)(=O)NC(=O)N[C@H]3CC[C@H](C)CC3)cc2)C1=O [Glimepiride] | -0.47
40 | C/C(=C\C(=O)OCCCCCCCCC(=O)O)C[C@@H]1OC[C@H](C[C@@H]2O[C@H]2[C@@H](C)[C@H](C)O)[C@@H](O)[C@H]1O [Mupirocin calcium] | 1.26
